According to PubChem BioAssay AID493170 (National Center for Advancing Translational Sciences (NCATS), 2011):
Inconclusive results are not listed. Entries that show only a call come without a potency. Activity calls are given as the source filed them. Calls follow the shape of the dose curve; as a rule, active = well fitted inhibition curve with a large enough effect; inconclusive = small, poorly fitted or top-dose-only effect, or effect the other way; inactive = flat fitted curve, though single readings scatter.

target: Ubiquitin carboxyl-terminal hydrolase 2 (Homo sapiens) (UniProt O75604); assay: Ub-rhodamine 110 based assay for inhibitors Ubiquitin-specific Protease USP2a; conditions: USP2a Ub-rhodamine110 cleavage, fluorescence; series mostly up to 38.3 µM; also: nearly all actives have a fitted effect of over 50% in size
How it was run: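 5 nM USP2a preincubated with compounds for 30 min at RT in 20 mM Tris-HCl pH 8.0, 2 mM CaCl2, 2 mM beta-mercaptoethanol, 0.05% CHAPS. Cleavage of 150 nM Ub-rhodamine 110 read kinetically (Ex 485/Em 531) for 7 min.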
Potency is read from the fitted curve at half-maximal effect.

Chain of Ubiquitin carboxyl-terminal hydrolase 2 (Homo sapiens) (O75604 whole entry, looked up): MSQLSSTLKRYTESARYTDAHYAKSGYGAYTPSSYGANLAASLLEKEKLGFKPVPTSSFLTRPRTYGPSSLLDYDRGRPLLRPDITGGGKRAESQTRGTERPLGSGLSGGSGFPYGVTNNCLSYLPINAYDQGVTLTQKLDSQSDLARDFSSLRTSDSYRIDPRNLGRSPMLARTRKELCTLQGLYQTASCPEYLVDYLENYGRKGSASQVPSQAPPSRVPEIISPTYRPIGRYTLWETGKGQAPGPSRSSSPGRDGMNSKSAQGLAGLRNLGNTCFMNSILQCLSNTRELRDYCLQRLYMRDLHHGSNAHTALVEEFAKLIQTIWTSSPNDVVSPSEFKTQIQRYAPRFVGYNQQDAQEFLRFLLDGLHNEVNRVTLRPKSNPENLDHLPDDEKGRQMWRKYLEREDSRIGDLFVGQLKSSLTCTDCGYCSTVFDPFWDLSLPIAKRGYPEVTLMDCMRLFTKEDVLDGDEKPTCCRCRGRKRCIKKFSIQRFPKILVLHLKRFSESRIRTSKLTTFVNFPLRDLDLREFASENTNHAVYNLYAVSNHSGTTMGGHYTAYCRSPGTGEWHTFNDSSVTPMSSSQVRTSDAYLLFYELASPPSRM

Row | Compound | Potency
1 | C#CCOCCOCCOCCNc1nc(N2CCN(C(=O)CCCCCCCCCCNC(=O)[C@H](CCCCN)n3cc(CCO)nn3)CC2)nc(N2CCN(C(=O)CCCCCCCCCCNC(=O)[C@H](CCCCN)n3cc(C[C@@H](C)CC)nn3)CC2)n1 | inactive
2 | Cc1cc2c(c(=O)n1CC1CCCO1)C(c1ccco1)C(C#N)=C(N)O2 (stereo not given) | inactive
3 | CCOc1ccc(S(=O)(=O)N(CC(=O)O)c2ccccc2)cc1 | inactive
4 | CN(C)c1ccc(-c2ccccc2)nn1 | inactive
5 | O=S(=O)(Nc1ccc(O)c(Sc2nc3ccccc3s2)c1)c1cccc2ccccc12 | 10 µM (active)
6 | COc1ccc(/C=N\NC(=O)c2cc(O)c(O)c(O)c2)cc1COc1ccc(C(=O)OCC(C)C)cc1 | 2.82 µM (active)
7 | Cc1cc(/C=C2\C(=N)N3N=C(c4ccco4)SC3=NC2=O)c(C)n1Cc1ccccc1 | 7.08 µM (active)
8 | O=[N+]([O-])c1c(NCCO)cc(N2CCN(Cc3ccc4c(c3)OCO4)CC2)c2nonc12 | inactive
9 | COC(=O)c1ccc(CSc2ncnc3ccccc23)o1 | inactive
10 | CCn1cc(C(=O)N2CCOCC2)c(=O)c2cc(S(=O)(=O)N(C)C)ccc21 | inactive
11 | N#CCc1ccc(NC(=O)/C=C/c2ccc([N+](=O)[O-])o2)cc1 | 10 µM (active)
12 | CCCc1cc(=O)oc2cc(C)c(CN3CCCC3)c(O)c12 | 10 µM (active)
13 | CC1(C)CC(=O)C2=C(C1)N(Cc1ccco1)C(=O)NC2(C(F)(F)F)C(F)(F)F | inactive
14 | Cc1ccc(C(=O)Oc2coc(CSc3nnc(NC(=O)c4cccs4)s3)cc2=O)cc1 | 11.2 µM (active)
15 | Cc1ccc([C@H]2C(C(=O)O)=CC[C@@H](c3ccc(Cl)cc3)N2S(=O)(=O)c2ccc(C)cc2)cc1 | 11.2 µM (active)
16 | COc1cc(C)c(S(=O)(=O)NCc2ccc3c(c2)OCO3)cc1C | inactive
17 | COc1ccc(CCn2c(O)cc3nn(-c4nc5ccccc5s4)c(=O)c-3c2C)cc1 | 5.62 µM (active)
18 | Oc1ccc(/C=N/NC(=S)N/N=C/c2ccc(O)cc2)cc1 | inactive
19 | O=S(=O)(c1cc(Cl)ccc1Cl)N1CCNCC1 | inactive
20 | c1coc(CNC2CCCCCCC2)c1 | inactive

Row | Compound | Potency
21 | O=C(c1cccc(F)c1)N1CCN(S(=O)(=O)c2ccccc2)CC1 | inactive
22 | CCCCOC1(c2ccccc2)NC(=S)NN=C1c1ccccc1 (stereo not given) | inactive
23 | COC(=O)[C@@]12CCCCN1[C@H](c1ccc(-c3ccc(Cl)c(Cl)c3)cc1)[C@H]1C(=O)N(C)C(=O)[C@H]12 | inactive
24 | CCC(C)c1ccc(O)c(N)c1 (stereo not given) | inactive
25 | CCNC1=C(Cl)C(=O)c2ccccc2C1=O | inactive
26 | CNC(=O)NC(=O)CSc1ccc(NC(C)=O)cc1 | inactive
27 | Nc1ccccc1S(=O)(=O)NC1=NCCCCC1 | inactive
28 | CC(C)(C)c1cc(Br)ccc1OCC(=O)Nc1ncn[nH]1 | inactive
29 | C=CC[C@H](CC(=O)OC(C)(C)C)C(=O)OC[C@@H]1CCCN1C(=O)[C@H](CC=C)CC(=O)N[C@H](CO)Cc1ccccc1 | inactive
30 | FC(F)(F)c1cnc2c(c1)Nc1ccccc1S2 | inactive
31 | Cc1ccc(CNC(=O)CCNS(=O)(=O)c2ccc(C)cc2)cc1 | inactive
32 | COc1ccc(CCNC(=O)Cc2cc(=O)[nH]c(=O)[nH]2)cc1OC | inactive
33 | O=C(Nc1ncccc1Cl)c1cccc(F)c1 | inactive
34 | O=C(NCCc1ccccc1)c1ccc2nc(-c3ccco3)c(-c3ccco3)nc2c1 | 5.01 µM (active)
35 | COc1ccc2cc(CN(C(=O)Nc3ccccc3)C3CCCC3)c(=O)[nH]c2c1 | inactive
36 | C=CCn1c(Br)nc2c1c(=O)n(C)c(=O)n2C | inactive
37 | CCn1c(CN2CCOCC2)nnc1SCC(=O)Nc1ccc(C(C)=O)cc1 | inactive
38 | CCOc1ccc(NC(=O)c2ccc(NC(=O)COC(=O)c3ccc(NC(=O)CC#N)cc3)cc2)cc1 | 3.98 µM (active)
39 | CCOc1ccc2[nH]c(=O)c(CN(CCc3ccccc3)C(=O)c3cnccn3)cc2c1 | inactive
40 | N#C/C(=C\c1ccc(O)c(O)c1)C(=O)Nc1cccc2ncccc12 | 2.24 µM (active)
